What was measured:
Experiment in all cases: log2 ratio of Biotin-Ahx-Ub-VS probe labelling (fragment/DMSO); higher = less target engagement (more negative = stronger competition), active = hit call of the paper (q ≤ 0.05, log2 ratio ≤ -1)
Details in all cases: compound concentration: 200 uM; treatment time: 3 h
[1] = molecular target: T1, USP42 (UniProt Q9H9J4)
T1 sequence (whole entry): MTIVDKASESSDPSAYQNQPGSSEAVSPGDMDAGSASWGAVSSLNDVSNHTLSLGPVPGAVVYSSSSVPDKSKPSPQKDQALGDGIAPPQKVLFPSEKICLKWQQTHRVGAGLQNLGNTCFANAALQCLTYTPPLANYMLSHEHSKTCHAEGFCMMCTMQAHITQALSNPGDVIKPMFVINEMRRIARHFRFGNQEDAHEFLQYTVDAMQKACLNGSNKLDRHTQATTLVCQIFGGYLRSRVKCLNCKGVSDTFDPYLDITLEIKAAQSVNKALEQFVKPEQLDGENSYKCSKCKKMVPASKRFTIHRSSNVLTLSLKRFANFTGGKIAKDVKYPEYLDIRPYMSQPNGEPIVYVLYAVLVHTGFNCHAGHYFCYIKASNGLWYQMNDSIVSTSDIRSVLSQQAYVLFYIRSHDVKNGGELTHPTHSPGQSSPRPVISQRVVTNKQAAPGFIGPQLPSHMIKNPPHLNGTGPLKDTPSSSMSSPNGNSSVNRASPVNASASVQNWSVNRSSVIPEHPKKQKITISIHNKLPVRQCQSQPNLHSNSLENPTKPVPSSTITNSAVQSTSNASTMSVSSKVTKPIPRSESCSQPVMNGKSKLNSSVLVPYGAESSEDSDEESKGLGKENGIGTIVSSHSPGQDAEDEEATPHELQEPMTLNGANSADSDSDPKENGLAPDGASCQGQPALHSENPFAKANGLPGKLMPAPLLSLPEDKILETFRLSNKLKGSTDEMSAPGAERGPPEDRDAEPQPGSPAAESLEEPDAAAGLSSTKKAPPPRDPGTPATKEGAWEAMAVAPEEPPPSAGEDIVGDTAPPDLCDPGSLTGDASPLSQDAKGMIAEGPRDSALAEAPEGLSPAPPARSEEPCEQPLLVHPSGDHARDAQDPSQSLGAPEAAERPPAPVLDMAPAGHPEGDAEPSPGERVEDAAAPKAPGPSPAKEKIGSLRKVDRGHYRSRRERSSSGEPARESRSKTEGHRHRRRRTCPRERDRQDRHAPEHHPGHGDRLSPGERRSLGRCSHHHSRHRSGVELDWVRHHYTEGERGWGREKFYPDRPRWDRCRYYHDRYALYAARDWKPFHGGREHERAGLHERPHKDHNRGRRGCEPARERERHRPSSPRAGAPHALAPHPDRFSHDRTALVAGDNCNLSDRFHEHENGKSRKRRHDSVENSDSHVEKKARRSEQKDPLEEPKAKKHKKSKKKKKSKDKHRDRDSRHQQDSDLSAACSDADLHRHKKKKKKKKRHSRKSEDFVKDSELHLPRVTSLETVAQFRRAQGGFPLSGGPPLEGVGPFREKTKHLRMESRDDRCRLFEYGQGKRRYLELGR
Summary of the method: (§1)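 Labelling with Biotin-Ahx-Ub-VS (0.5 µM final, 1 h) followed a 3 h triplicate treatment of HEK293T lysate (495 µg per sample, Tris/CHAPS/IGEPAL buffer with protease inhibitors) with fragment at 200 µM or vehicle. Labelled DUBs were NeutrAvidin-enriched, digested with LysC and trypsin, and run by diaPASEF LC-MS/MS. The values, average log2 fragment/vehicle ratios by unpaired t-test, come from global-median-normalised Spectronaut label-free quantities. Proteins with ≥2 unique peptides were used.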

[2] = molecular target: USP46 (UniProt P62068)
Summary of the method: as §1

[3] = molecular target: T2, USP47 (UniProt Q96K76)
T2 sequence (whole entry): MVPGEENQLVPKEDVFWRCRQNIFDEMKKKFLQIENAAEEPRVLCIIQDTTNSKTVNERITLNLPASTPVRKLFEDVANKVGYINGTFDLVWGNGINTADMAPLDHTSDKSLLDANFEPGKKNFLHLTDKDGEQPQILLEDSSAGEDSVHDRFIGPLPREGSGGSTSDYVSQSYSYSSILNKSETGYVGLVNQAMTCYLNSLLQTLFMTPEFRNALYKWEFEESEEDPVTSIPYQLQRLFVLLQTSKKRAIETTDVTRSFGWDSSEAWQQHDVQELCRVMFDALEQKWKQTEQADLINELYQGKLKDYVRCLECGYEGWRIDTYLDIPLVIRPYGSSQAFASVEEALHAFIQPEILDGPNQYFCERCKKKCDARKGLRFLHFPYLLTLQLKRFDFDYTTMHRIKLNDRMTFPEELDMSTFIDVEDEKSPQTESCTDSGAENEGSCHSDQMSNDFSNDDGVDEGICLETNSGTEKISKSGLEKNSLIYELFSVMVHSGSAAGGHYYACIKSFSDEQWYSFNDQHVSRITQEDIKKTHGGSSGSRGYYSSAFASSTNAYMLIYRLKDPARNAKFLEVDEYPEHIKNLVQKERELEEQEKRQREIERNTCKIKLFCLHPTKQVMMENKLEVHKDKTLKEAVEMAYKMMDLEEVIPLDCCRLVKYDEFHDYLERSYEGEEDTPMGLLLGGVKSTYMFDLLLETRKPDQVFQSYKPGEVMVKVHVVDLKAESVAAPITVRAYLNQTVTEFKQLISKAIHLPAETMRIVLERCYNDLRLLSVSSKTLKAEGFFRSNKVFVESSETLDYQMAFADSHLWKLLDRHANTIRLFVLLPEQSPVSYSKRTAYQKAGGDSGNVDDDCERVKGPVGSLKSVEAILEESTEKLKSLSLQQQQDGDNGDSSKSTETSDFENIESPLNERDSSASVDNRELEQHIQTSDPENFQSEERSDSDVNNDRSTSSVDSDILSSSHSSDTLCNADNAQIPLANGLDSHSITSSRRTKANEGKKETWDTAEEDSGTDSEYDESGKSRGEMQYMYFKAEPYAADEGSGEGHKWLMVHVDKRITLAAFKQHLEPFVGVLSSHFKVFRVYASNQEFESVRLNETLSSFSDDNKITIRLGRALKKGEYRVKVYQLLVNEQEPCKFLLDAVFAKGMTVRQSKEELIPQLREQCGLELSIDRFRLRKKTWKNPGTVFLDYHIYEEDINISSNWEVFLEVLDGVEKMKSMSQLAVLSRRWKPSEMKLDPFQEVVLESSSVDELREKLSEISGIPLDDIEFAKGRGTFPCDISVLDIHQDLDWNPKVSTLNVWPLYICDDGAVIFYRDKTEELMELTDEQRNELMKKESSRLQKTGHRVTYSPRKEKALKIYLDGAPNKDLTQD
Summary of the method: as §1

[4] = molecular target: T3, USP48 (UniProt Q86UV5)
T3 sequence (whole entry): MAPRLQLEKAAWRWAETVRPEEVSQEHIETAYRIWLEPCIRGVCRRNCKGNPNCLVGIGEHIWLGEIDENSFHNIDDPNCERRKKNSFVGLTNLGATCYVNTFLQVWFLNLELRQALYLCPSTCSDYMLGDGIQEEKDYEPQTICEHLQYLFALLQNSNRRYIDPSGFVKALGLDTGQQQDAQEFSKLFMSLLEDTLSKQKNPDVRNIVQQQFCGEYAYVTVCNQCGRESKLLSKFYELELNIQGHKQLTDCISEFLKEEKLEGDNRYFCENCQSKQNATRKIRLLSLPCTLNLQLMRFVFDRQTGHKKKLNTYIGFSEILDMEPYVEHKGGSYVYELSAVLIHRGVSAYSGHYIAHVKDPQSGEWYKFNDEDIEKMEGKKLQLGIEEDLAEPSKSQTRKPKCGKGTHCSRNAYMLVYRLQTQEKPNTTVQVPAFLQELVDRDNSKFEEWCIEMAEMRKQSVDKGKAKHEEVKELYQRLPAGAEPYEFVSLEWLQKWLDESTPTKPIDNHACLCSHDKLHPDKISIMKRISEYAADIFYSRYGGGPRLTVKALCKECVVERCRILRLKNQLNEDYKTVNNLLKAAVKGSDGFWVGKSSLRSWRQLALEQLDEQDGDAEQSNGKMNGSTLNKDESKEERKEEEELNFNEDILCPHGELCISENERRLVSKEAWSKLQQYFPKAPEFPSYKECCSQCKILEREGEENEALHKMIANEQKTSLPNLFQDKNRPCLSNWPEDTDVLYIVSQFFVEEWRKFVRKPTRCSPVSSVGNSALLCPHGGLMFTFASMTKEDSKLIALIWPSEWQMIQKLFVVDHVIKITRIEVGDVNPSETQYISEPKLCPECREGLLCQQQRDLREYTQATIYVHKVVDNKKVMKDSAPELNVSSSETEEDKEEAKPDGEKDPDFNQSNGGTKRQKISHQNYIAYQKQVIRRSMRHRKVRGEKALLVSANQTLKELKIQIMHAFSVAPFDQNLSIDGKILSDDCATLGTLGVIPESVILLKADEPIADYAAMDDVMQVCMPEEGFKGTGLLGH
Summary of the method: as §1

[5] = molecular target: T4, USP5 (UniProt P45974)
T4 sequence (whole entry): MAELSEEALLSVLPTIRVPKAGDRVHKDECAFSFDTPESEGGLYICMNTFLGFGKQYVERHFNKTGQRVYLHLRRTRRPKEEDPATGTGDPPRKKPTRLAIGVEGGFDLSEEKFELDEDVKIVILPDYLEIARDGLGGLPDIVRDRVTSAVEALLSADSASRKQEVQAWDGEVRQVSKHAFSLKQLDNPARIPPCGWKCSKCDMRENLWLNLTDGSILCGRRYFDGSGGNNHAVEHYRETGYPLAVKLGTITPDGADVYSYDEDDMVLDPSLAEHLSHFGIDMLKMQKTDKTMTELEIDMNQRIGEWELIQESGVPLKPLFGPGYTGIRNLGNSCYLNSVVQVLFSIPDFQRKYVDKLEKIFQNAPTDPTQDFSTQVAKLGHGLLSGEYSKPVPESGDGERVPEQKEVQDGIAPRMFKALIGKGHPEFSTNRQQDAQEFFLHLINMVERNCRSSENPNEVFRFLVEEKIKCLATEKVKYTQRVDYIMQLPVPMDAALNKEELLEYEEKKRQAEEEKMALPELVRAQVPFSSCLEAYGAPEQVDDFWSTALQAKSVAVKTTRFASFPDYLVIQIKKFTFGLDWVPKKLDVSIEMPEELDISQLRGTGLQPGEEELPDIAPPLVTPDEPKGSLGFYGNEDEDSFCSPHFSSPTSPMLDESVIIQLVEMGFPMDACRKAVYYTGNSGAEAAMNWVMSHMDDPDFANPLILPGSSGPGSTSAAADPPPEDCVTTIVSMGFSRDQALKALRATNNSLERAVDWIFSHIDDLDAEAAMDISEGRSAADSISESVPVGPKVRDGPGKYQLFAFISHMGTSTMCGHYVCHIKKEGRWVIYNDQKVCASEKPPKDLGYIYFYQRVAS
Summary of the method: as §1

[6] = molecular target: USP54 (UniProt Q70EL1)
Summary of the method: as §1

[7] = molecular target: USP7 (UniProt Q93009)
Summary of the method: as §1

[8] = molecular target: T5, USP8 (UniProt P40818)
T5 sequence (whole entry): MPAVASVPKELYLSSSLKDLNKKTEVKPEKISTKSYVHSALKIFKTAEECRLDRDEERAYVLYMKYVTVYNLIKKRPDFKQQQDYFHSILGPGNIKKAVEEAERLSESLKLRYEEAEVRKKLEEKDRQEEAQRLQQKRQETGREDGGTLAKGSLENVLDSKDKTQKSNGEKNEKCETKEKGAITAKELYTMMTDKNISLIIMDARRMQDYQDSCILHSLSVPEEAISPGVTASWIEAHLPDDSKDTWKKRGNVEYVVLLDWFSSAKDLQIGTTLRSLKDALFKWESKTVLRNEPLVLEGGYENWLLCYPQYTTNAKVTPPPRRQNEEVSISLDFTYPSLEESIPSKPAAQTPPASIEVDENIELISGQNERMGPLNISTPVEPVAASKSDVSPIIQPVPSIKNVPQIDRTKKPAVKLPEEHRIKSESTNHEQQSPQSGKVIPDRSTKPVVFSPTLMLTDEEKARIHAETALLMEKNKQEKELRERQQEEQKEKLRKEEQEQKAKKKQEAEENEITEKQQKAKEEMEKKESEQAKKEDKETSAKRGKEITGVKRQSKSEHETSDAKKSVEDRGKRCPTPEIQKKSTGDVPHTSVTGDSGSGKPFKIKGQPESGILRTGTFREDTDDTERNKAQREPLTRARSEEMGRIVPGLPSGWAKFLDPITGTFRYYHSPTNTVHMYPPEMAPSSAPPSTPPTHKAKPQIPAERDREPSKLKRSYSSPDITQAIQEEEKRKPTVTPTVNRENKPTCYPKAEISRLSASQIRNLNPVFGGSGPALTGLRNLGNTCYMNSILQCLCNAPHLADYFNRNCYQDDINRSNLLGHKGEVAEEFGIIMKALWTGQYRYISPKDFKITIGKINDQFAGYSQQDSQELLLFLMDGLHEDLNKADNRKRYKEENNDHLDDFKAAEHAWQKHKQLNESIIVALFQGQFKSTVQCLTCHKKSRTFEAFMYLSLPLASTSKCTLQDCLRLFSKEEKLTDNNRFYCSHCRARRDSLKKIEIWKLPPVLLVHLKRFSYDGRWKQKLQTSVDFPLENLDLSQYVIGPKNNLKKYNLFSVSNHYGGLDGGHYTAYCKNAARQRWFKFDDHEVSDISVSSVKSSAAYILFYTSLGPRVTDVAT
Summary of the method: as §1

[9] = molecular target: USP9X (UniProt Q93008)
Summary of the method: as §1

[10] = molecular target: UniProt O00487
Summary of the method: as §1

Measured: log2 ratio of Biotin-Ahx-Ub-VS probe labelling

Chain of USP9X (Q93008 whole entry): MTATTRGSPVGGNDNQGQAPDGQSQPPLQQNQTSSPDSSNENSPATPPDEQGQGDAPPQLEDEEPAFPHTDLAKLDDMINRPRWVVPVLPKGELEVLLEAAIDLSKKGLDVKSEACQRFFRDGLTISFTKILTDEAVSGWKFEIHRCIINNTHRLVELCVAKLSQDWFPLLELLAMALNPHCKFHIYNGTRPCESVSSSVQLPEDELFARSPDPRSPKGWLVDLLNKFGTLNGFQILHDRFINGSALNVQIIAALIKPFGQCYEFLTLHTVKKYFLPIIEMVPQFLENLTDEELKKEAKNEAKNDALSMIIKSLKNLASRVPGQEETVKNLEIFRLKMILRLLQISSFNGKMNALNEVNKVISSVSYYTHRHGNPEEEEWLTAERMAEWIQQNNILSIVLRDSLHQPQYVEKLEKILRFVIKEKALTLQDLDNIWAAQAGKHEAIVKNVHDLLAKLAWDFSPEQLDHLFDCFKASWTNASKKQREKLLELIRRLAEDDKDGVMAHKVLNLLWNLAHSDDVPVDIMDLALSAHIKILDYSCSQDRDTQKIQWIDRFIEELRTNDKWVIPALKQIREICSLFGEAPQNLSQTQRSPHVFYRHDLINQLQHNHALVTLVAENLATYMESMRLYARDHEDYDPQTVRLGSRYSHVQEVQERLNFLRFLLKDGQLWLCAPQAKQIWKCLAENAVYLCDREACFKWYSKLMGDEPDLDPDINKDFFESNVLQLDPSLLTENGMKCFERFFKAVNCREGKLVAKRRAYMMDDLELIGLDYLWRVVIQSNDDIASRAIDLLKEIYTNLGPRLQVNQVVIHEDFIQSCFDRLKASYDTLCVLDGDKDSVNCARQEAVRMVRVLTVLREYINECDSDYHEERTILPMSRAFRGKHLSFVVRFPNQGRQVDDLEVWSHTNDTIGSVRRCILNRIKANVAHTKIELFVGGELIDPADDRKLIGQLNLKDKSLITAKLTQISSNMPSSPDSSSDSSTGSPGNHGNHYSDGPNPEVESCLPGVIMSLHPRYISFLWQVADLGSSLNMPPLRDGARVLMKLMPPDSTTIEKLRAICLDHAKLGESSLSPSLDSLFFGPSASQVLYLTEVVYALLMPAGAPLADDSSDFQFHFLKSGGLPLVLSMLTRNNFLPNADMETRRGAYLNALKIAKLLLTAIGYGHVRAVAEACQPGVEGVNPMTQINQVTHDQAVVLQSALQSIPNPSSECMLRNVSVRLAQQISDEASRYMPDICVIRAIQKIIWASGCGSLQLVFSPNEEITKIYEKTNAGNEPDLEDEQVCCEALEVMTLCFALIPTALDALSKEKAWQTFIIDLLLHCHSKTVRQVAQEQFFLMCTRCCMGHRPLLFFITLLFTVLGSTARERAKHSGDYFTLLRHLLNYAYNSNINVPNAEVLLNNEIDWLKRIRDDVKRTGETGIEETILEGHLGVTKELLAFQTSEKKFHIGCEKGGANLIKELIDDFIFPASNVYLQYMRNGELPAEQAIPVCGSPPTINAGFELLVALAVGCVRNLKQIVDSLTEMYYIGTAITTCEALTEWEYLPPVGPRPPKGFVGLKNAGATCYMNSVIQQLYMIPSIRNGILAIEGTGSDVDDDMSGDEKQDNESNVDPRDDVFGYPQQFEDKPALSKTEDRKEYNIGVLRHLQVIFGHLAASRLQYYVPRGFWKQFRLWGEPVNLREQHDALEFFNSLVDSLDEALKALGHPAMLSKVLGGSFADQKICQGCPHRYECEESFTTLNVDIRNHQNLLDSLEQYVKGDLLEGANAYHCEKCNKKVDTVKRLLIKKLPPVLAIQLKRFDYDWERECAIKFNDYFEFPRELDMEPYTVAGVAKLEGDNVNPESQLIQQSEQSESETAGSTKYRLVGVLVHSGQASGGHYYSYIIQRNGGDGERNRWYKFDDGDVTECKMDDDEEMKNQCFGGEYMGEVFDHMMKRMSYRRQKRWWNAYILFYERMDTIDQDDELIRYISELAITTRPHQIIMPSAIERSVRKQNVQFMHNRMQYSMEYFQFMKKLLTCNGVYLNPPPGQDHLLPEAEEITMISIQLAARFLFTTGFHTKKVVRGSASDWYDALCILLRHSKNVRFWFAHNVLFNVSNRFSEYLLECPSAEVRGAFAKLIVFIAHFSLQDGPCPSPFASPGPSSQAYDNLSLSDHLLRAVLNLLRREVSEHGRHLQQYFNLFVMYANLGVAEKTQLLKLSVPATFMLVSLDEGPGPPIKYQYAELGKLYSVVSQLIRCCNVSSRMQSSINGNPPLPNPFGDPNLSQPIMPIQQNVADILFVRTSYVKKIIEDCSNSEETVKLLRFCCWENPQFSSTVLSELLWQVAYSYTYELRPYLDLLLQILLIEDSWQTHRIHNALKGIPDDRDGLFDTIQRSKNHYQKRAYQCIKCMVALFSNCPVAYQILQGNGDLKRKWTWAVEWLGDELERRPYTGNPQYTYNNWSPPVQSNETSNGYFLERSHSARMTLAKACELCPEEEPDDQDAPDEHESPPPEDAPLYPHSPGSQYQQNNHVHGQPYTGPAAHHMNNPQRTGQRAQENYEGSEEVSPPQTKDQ
Chain of USP7 (Q93009 whole entry, looked up): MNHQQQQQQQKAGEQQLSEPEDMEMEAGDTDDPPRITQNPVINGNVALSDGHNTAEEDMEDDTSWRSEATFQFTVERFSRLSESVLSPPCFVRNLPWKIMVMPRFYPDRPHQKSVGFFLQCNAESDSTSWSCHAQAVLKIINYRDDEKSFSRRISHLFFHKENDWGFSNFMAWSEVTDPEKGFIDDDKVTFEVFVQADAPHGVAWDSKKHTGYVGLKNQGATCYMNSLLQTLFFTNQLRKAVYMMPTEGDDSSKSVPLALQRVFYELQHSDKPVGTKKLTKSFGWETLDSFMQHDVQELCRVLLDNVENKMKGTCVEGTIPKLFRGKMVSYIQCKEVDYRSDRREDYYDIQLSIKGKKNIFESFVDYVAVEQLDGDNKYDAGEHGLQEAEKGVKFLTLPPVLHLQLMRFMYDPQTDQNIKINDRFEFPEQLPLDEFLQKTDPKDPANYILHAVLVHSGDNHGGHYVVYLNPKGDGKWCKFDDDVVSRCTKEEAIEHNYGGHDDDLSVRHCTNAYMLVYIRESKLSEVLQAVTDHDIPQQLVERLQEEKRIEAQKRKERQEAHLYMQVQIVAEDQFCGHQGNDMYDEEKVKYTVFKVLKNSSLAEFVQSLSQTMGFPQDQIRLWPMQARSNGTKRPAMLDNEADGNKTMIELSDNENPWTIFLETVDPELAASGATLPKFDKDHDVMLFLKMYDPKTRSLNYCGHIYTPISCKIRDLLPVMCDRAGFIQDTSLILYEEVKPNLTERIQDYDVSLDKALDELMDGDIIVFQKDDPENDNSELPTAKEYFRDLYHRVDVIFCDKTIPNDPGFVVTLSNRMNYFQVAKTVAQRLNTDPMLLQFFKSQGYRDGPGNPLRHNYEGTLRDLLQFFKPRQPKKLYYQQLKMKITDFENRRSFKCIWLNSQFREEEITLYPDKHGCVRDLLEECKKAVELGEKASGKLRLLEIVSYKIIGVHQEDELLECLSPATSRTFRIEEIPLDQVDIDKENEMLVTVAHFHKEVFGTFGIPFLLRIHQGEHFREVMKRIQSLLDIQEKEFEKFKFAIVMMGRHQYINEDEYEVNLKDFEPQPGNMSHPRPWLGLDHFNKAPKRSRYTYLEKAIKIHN
Chain of USP46 (P62068 whole entry): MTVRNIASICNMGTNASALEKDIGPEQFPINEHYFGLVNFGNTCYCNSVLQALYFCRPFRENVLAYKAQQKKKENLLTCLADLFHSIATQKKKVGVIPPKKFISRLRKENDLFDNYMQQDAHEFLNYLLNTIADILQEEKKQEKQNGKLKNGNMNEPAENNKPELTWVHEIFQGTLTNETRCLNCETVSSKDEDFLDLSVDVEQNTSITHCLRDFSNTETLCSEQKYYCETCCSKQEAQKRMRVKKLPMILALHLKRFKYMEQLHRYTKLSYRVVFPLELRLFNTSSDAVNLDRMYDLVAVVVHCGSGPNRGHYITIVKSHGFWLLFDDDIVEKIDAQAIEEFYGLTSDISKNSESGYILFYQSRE
Chain of UniProt O00487 (O00487 whole entry): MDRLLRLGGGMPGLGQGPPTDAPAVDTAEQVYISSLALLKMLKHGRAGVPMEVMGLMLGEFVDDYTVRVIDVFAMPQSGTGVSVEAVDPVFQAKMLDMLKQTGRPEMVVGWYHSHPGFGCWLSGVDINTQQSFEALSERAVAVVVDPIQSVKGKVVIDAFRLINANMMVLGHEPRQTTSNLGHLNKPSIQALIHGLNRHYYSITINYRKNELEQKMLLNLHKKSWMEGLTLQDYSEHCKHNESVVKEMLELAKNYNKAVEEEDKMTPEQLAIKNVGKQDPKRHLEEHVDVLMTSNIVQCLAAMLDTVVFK

Cc1ccccc1C1(CNC(=O)CCl)CCOCC1
inactive: [1] -0.0942 | [2] 0.0453 | [3] -0.619 | [4] -0.295 | [5] 0.17 | [6] 0.35 | [7] -0.102 | [8] -0.0708 | [9] -0.0641 | [10] -0.115

Source: the supplement of paper PMC11732987, “Enantioselective OTUD7B fragment discovery through chemoproteomics screening and high-throughput optimisation” (Communications Chemistry, 2025)
